Inconclusive results are not listed. Calls of active or inactive are those of the source. Unless noted, calls come from the whole dose curve.
Experiments:
[1] = qHTS assay to identify small molecule agonists of the vitamin D receptor (VDR) signaling pathway - cell viability counter screen (AID 743224; active = well fitted curve in the direction sought with a large enough effect in the repeat runs; an effect the other way counts as inactive or inconclusive; note: series mostly up to about 63 µM; nearly all actives have a fitted effect of over 50% in size)
Method in brief: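 CellTiter-Glo viability readout on VDR-bla cells, measured after 16 h of compound treatment at 37C in the same wells.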

[2] = qHTS assay to identify small molecule agonists of the NFkB signaling pathway (AID 1159509; active = well fitted curve in the direction sought with a large enough effect in the signal ratio in the repeat runs, not every such curve was filed as active; the % refers to the signal ratio; note: series mostly up to about 61 µM)
Method in brief: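 Agonist activity was read as beta-lactamase-driven FRET change (460 and 530 nm emission, 405 nm excitation) following 1.5 hr substrate loading at room temperature. Beforehand, ME-180 NFkB-bla reporter cells were treated with compounds for 5 hr at 37 C.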

[3] = qHTS assay to identify small molecule agonists of the NFkB signaling pathway - cell viability counter screen (AID 1159515); note: series mostly up to about 61 µM; nearly all actives have a fitted effect of over 55% in size
Method in brief: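 Tox21 library compounds were tested for cytotoxicity against NFkB-bla ME-180 cells during a 5 hr exposure at 37 C. CellTiter-Glo luminescence served as the viability read-out.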

[4] = qHTS assay to identify small molecule agonists of the endoplasmic reticulum stress response signaling pathway (AID 1159516; active = well fitted activation curve with a large enough effect in the signal ratio in the repeat runs, not every such curve was filed as active; the % refers to the signal ratio)
Method in brief: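 Fluorescence at 460 and 530 nm (405 nm excitation) reports beta-lactamase from an ER stress response element in HeLa cells treated 5 hr at 37 C.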

[5] = qHTS assay to identify small molecule agonists of the endoplasmic reticulum stress response signaling pathway - cell viability counter screen (AID 1159517); note: series mostly up to about 61 µM; nearly all actives have a fitted effect of over 50% in size
Method in brief: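 In parallel with the ESRE reporter read, cytotoxicity was scored by CellTiter-Glo luminescence (30 min, room temperature) on HeLa ESRE-bla cells dosed for 5 hr.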

[6] = qHTS assay to identify small molecule antagonists of the retinoid-related orphan receptor gamma (ROR-gamma) signaling pathway - cell viability counter screen (AID 1159520; active = well fitted curve in the direction sought with a large enough effect in the repeat runs; an effect the other way counts as inactive or inconclusive; note: nearly all actives have a fitted effect of over 50% in size)
Method in brief: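 Tet-on ROR gamma CHO cells were given compounds for 2 hr, then doxycycline hyclate at 1 uM final, and incubated 16 hr at 37 C. Viability was measured as ATP content by CellTiter-Glo luminescence.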

[7] = molecular target: Nuclear receptor ROR-gamma (Homo sapiens) (UniProt P51449); assay: qHTS assay to identify small molecule antagonists of the retinoid-related orphan receptor gamma (ROR-gamma) signaling pathway (AID 1159521; active = well fitted curve in the direction sought with a large enough effect in the repeat runs; an effect the other way counts as inactive or inconclusive;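 note: CHO cells with doxycycline inducible ROR-gamma driving an RORE luciferase reporter; top concentration of the series differs between compounds; nearly all actives have a fitted effect of over 50% in size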)
Method in brief: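 RORγ antagonism is scored from reduced reporter luminescence in Tet-on CHO cells. Induction used 1 uM final doxycycline hyclate for 16 h at 37 C, following a 2 h compound exposure.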

[8] = qHTS assay to identify small molecule agonists of the AP-1 signaling pathway - cell viability counter screen (AID 1159525); note: nearly all actives have a fitted effect of over 55% in size
Method in brief: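 Same-well cytotoxicity counter screen of the Tox21 10K library in ME-180 cells. The readout is ATP-dependent luminescence after 5 h compound treatment. Data are normalised to DMSO and tetra n-octyl ammonium bromide controls.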

[9] = qHTS assay to identify small molecule agonists of the AP-1 signaling pathway (AID 1159526)
[10] = qHTS assay to identify small molecule antagonists of the vitamin D receptor (VDR) signaling pathway - cell viability counter screen (AID 743225; active = well fitted curve in the direction sought with a large enough effect in the repeat runs; an effect the other way counts as inactive or inconclusive; note: nearly all actives have a fitted effect of over 50% in size)
Method in brief: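 Cells (VDR-UAS-bla HEK 293T) are plated, rested 4 h at 37C, dosed with compound and 3 nM final 1-alpha,25-dihydroxy vitamin D3, and incubated 16 h. Viability is taken from CellTiter-Glo luminescence in the reporter wells.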

Measured: Potency

N#Cc1ccc(CC(=O)c2cccc(C(F)(F)F)c2)cc1
not listed: [10]
inactive: all other assays above

CC(=O)Nc1cccc(N)c1
not listed: [10]
inactive: all other assays above

CCOc1cc(OCC)c(C(C)=O)cc1OCC
inactive: all assays above

CCCCCCCCNC
not listed: [10]
inactive: all other assays above

FC(F)(Cl)C(F)(Cl)Cl
not listed: [10]
inactive: all other assays above

CCn1nc(Cc2ccccc2)cc1C1CCN(C[C@H]2C[C@H](N(C)[C@@H](C(=O)O)C(C)C)C[C@@H]2c2cccc(F)c2)CC1
not listed: [10]
inactive: all other assays above

CC(C)C/C=C(\C=O)c1ccccc1
not listed: [10]
inactive: all other assays above

O=c1c2ccccc2oc2ccccc12
inactive: all assays above

CC(C)Oc1ccccc1O
inactive: all assays above

O=C(Nc1ccccc1)c1cc([N+](=O)[O-])ccc1Cl
inactive: all assays above

Cc1nc(C)c(C)nc1C
inactive: all assays above

CCCCCCCCCCCCN1CCOCC1
inactive: all assays above

CCCCOC(=O)C(C)Oc1ccc(Oc2ccc(C(F)(F)F)cn2)cc1 (configuration not stated)
inactive: all assays above

CCCN(C1CCN(C(=O)C2CCNCC2)CC1)[C@@H]1CCc2ccc(OC)cc2C1
not listed: [10]
inactive: all other assays above

COC(=O)/C=C/C(C)=C\C=C\C(C)=C\C=C\C=C(C)\C=C\C=C(C)\C=C\C(=O)O
inactive: all assays above

CCCCCCCCCCCC(=O)OCC
inactive: all assays above

CC[C@H](NC(C)C)[C@H](O)c1ccc(O)c2[nH]c(=O)ccc12
inactive: all assays above

Cc1nc2sccn2c(=O)c1CCN1CCC(=C(c2ccc(F)cc2)c2ccc(F)cc2)CC1
not listed: [10]
inactive: all other assays above

OCCOc1cccc(OCCO)c1
inactive: all assays above

C=CC(C)(O)CC/C=C(/C)CCC=C(C)C (configuration not stated)
inactive: all assays above

CCCCCCCCCCCCSCCOCCO
inactive: all assays above
